Experimental findings from PubChem BioAssay (NCATS) are described below.

Records with an inconclusive call do not appear. Values without a mark were called inactive. Active and inactive are the calls of the source. Calls follow the shape of the dose curve; as a rule, active = well fitted inhibition curve with a large enough effect; inconclusive = small, poorly fitted or top-dose-only effect; inactive = no such curve, though single readings can be large or run the other way.

The subject of test [1] is Zika virus NS2B-NS3 protease (unlinked complex). The test can be described thus: Primary screen GU Rhodamine qHTS for Zika virus inhibitors: Unlinked NS2B-NS3 protease assay (AID 1347159). Also: nearly all actives have a fitted effect of over 60% in size. Summed up: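 In dose–response format, inhibition of unlinked protease (25 nM) was measured with 1.5 microM bis-peptide Rhodamine110 substrate. Aprotinin served as the intraplate control.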

Test [2] deals with Zika virus NS2B-NS3 protease (linked construct). Nature of the test: Primary screen NINDS Rhodamine qHTS for Zika virus inhibitors (AID 1347160). Also: nearly all actives have a fitted effect of over 55% in size. In a few lines: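 Each compound, titrated, sat 15 min with 25 nM linked protease before 1.5 microM Rhodamine110 substrate went in. Fluorescence gain over the next 15 min, in pH 8.0 Tris with Tween 20, gave Hill-fitted curves.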
In general terms: qHTS replaces the single test concentration by a dilution series.
% is scaled to controls: 0 for no effect and ±100 for the full control effect.

As for `CC1CC[C@]2(C(=O)O)CC[C@]3(C(=O)O)C(=CCC4[C@@]5(C)CC[C@H](O[C@@H]6O[C@H](CO)[C@@H](O)[C@H](O)[C@H]6O)C(C)(C)C5CC[C@]43C)C2C1C` (stereo partly drawn), the Potency entry in test [1] and in test [2] was “inactive” each time.
Turning to `CCC(C)C(=O)O[C@H]1CCC=C2C=C[C@H](C)[C@H](CC[C@@H](O)C[C@@H](O)CC(=O)O)[C@H]21` (stereo partly drawn), the Potency result in test [1] and in test [2] was “inactive” throughout.
For the compound `CC1(C)C2CC=C(COC3OC(COC4OCC(O)(CO)C4O)C(O)C(O)C3O)C1C2` (stereo not drawn), the Potency result in test [1] and in test [2] was “inactive” in each case.
As for `C[C@]1(CO)CCC[C@]2(C)C3=C(CCC12)COC3` (stereo partly drawn), the Potency entry in test [1] and in test [2] was “inactive” each time.
For `CO[C@H]1/C=C\O[C@@]2(C)Oc3c(C)c(O)c4c(O)c(c5c(nc6cc(C)ccn65)c4c3C2=O)NC(=O)/C(C)=C\C=C/[C@H](C)[C@H](O)[C@@H](C)[C@@H](O)[C@@H](C)[C@H](OC(C)=O)[C@@H]1C`, the Potency entry in test [1] and in test [2] was “inactive” in each case.
For the compound `C[C@@H]1C(=O)O[C@H]2[C@@H](O)C34[C@H]5C[C@@H](C(C)(C)C)C36[C@@H](OC(=O)[C@@H]6O)O[C@@]4(C(=O)O5)[C@@]12O` (stereo partly drawn), the Potency entry in test [1] and in test [2] was “inactive” in each case.
Take `CNC12CC3C[C@@](C)(C1)C[C@](C)(C3)C2`: the Potency entry in test [1] and in test [2] was “inactive” throughout.
`O=S(=O)(c1ccc(S(=O)(=O)n2cnc3ccccc32)cc1)N1CCCCCC1`: the Potency entry in test [1] and in test [2] was “inactive” throughout.
Take `COC(=O)CC1CC(c2ccc(O)cc2)=NO1` (stereo not drawn): the Potency result in test [1] and in test [2] was “inactive” throughout.
On to `CN1CCC(Nc2nc(Nc3ccc(Oc4ccccc4)cc3)c3c(=O)[nH]cc(Br)c3n2)CC1`, for which the Potency entry in test [1] and in test [2] was “inactive” each time.
Regarding `CCc1cnn2c(NCc3ccc[n+]([O-])c3)cc(N3CCCCC3CCO)nc12` (stereo not drawn), the Potency result in test [1] and in test [2] was “inactive” each time.
Consider `COc1cc2occc2c(O[C@@H]2O[C@H](CO)[C@@H](O)[C@H](O)[C@H]2O)c1CCC(=O)O`, for which the Potency entry in test [1] and in test [2] was “inactive” each time.
As to `C[C@H](NC(c1cccc(C[P+](=O)O)c1)[C@H](C)O)c1ccc(Cl)c(Cl)c1` (stereo partly drawn), the Potency result in test [1] and in test [2] was “inactive” each time.
Regarding `CC1=CC(=O)C2C(C)(C)CCC[C@]2(C)[C@H]1CO` (stereo partly drawn), the Potency entry in test [1] and in test [2] was “inactive” each time.
As for `O=C(O)/C=C/c1cc2c(cc1O[C@@H]1O[C@H](CO)[C@@H](O)[C@H](O)[C@H]1O)OCO2`, the Potency result in test [1] and in test [2] was “inactive” each time.
In the case of `NC(=O)c1csc(C2OC(CO)C(O)C2O)n1` (stereo not drawn), the Potency entry in test [1] and in test [2] was “inactive” throughout.
In the case of `CCC(C)C(=O)OC1CC(O)C23C4OCC5(C(O)CC2C1(C)C(O)O4)C3C(=O)CC1(C)C(c2ccoc2)CC2OC215` (stereo not drawn), the Potency entry in test [1] and in test [2] was “inactive” throughout.
With `FC(F)(F)c1ccc(Nc2nc(-c3c(C(F)(F)F)nc4ccccn34)cs2)cc1`, the Potency entry in test [1] and in test [2] was “inactive” throughout.
Regarding `C=C1C(O)CC2C(C(=O)O)=COC(O[C@@H]3O[C@H](COC(=O)/C=C/c4ccc(O)cc4)[C@@H](O)[C@H](O)[C@H]3O)C12` (stereo partly drawn), the Potency result in test [1] and in test [2] was “inactive” throughout.
With `COc1ccc(-c2nc(-c3ccc(-c4cccc(Cl)c4)o3)[nH]c2-c2ccc(OC)cc2)cc1`, the Potency entry in test [1] and in test [2] was “inactive” in each case.
For `CC1(C(=O)O)CCCC2(C)C3CCC4CC3(CCC12)CC4=O` (stereo not drawn), the Potency result in test [1] and in test [2] was “inactive” in each case.
Turning to `COC(=O)c1ccc(OC(CO)C(O)c2ccc(O)c(OC)c2)c(OC)c1` (stereo not drawn), the Potency result in test [1] and in test [2] was “inactive” in each case.
As for `CC(C)(C)CCN1C[C@@H]2C(CNC(=O)c3cc(Cl)cc(Cl)c3)[C@@H]2C1` (stereo partly drawn), the Potency entry in test [1] and in test [2] was “inactive” throughout.
Turning to `Cn1nc(C(C)(C)C)cc1C(=O)NC(Cc1cccc(Cl)c1)C(=O)NCC#N` (stereo not drawn), the Potency entry in test [1] and in test [2] was “inactive” in each case.
On to `C[C@@H]1CC[C@@]2(OC1)O[C@H]1C[C@H]3[C@@H]4CC=C5C[C@@H](O)CC[C@]5(C)[C@H]4CC[C@]3(C)[C@H]1[C@@H]2C`, for which the Potency entry in test [1] and in test [2] was “inactive” throughout.
As to `O=C(O)C(O[C@@H]1O[C@H](CO[C@@H]2O[C@H](CO)[C@@H](O)[C@H](O)[C@H]2O)[C@@H](O)[C@H](O)[C@H]1O)c1ccccc1` (stereo partly drawn), the Potency result in test [1] and in test [2] was “inactive” in each case.
As to `C[C@@H]1O[C@@H](O[C@H]2[C@H](O)[C@@H](O[C@@H]3O[C@H](CO)[C@@H](O)[C@H](O[C@@H]4O[C@H](CO)[C@@H](O)[C@H](O)[C@H]4O)[C@H]3O)[C@H](O[C@H]3CC[C@@]4(C)C(=CC[C@@H]5C4CC[C@@]4(C)C5C[C@@H]5OC6(CC[C@@](C)(CO[C@@H]7O[C@H](CO)[C@@H](O)[C@H](O)[C@H]7O)O6)[C@@H](C)[C@@H]54)C3)O[C@@H]2CO)[C@H](O)[C@H](O)[C@H]1O` (stereo partly drawn), in test [1], the activity change, negative = inhibition is 33% [at 19.1 µM]. Also, in test [2], the outcome is “inactive [at 10.7 µM]”.
As to `COc1cc2c(cc1OC)-c1[nH]nc(Nc3cccc(F)c3)c1C2`, the Potency entry in test [1] and in test [2] was “inactive” each time.
As for `COc1ccc2cc(C(C)C(=O)Oc3ccc(C(N)=S)cc3)ccc2c1` (stereo not drawn), the Potency result in test [1] and in test [2] was “inactive” throughout.
